Common to all, as to assay: NCI-60 one-dose screen, 48 h (100 = growth as untreated, 0 = no growth, -100 = all killed)
Conditions in all cases: 10 µM unless noted

For experiment [1], the system named is HCT-15 colon.
For experiment [2], the system named is HT29 colon.
Experiment [3] has as its system SNB-75 CNS.
The test system of experiment [4] is SNB-19 CNS.
Experiment [5] concerns U251 CNS.
In experiment [6] the test system is PC-3 prostate.
The subject of experiment [7] is SK-MEL-5 melanoma.
Experiment [8] deals with UACC-62 melanoma.
In experiment [9] the test system is LOX IMVI melanoma.
Experiment [10] deals with SK-MEL-28 melanoma.
Experiment [11] relates to SK-MEL-2 melanoma.
The subject of experiment [12] is EKVX NSCLC.
Experiment [13] concerns SN12C renal.
Experiment [14] relates to UO-31 renal.
The test system of experiment [15] is TK-10 renal.
Experiment [16] deals with ACHN renal.
The test system of experiment [17] is CAKI-1 renal.
Experiment [18] deals with A498 renal.
In experiment [19] the test system is CCRF-CEM leukemia.
In experiment [20] the test system is MOLT-4 leukemia.

SMILES strings stand for the structures. This is part of a sample that, as a whole, favours compounds with a hit. Of some 83,000 tested, about 20% had one in any assay.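 The endpoint reported here, percent growth, reads 100 for growth as untreated, 0 for no net growth and -100 for all cells dead.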 A number with no mark means an inactive call. Active and inactive are the calls of the source. Rule for the calls: active = growth percent below 10; inactive = the rest.

The record followed here is PubChem BioAssay (NCI).

On to `C[C@@H]1C[C@@H]([C@@H](CC2CC(=O)NC(=O)C2)OC(=O)CC(=O)c2ccccc2)C(=O)[C@@H](C)C1`, for which the growth is 8.97% (active) in [1]; 10.4% in [2]; 17.8% in experiment [3]; 18.9% in experiment [4]; 14.7% in experiment [5]; 12.3% in [6]. The growth in experiment [7] is 7.03% (active); in experiment [8], 11.2%; in experiment [9], 11.3%; in experiment [10], 13.5%; in experiment [11], 12.5%; in experiment [12] it was 11.4%. The growth was 8.23% (active) in experiment [13]; -10.2% (active) in experiment [14]; 3.61% (active) in experiment [15]; 7.54% (active) in [16]; -2.54% (active) in experiment [17]; 16.7% in experiment [18]. The growth in experiment [19] was 15.4%; in [20] it was 9.81% (active).
`COc1cccc(C2=NN(C(C)=O)C(c3cc(OC)c(OC)c(OC)c3)C2)c1` (stereo not given): the growth in experiment [1] is 31.6%; in [2], 8.66% (active); in experiment [3] it was -30.1% (active); in [4], 26.9%; in experiment [5], 31.1%; in experiment [6], 16.9%. In addition, the growth in [7] is 15.7%; in experiment [8], 51.7%; in [9], 48.6%; in experiment [10] it was 40.9%; in experiment [11], 26.9%; in experiment [12] it was 47.4%. For the same compound, the growth in [13] is 42.7%; in experiment [14], -29.9% (active); in experiment [15], 78.4%; in experiment [16], 56.1%; in experiment [17] it was 216%; in experiment [18], 71.3%. In addition, the growth in experiment [19] was -7.81% (active); in experiment [20], 9.77% (active).
As for `C[C@H]1C(=O)N2c3ccccc3[C@@]3(O)C[C@@H](n4cnc5ccccc5c4=O)C(=O)N1[C@@H]23`, the growth in experiment [1] was 109%; in experiment [2], 120%; in experiment [3], 98.3%; in experiment [4], 99.7%; in [5], 101%; in [6], 95.6%. In addition, the growth in experiment [7] was 123%; in experiment [8] it was 98.3%; in experiment [9], 97.7%; in experiment [10] it was 100%; in experiment [11] it was 19.2%; in [12], 103%. Moreover, the growth was 120% in experiment [13]; 86.5% in [14]; 109% in experiment [15]; 104% in [16]; 99.2% in [17]; 121% in [18]. In addition, the growth in experiment [19] was 95%; in [20] it was 105%.
For `O=C(Oc1cccc2ccccc12)c1ccccc1C(=O)c1ccccc1`, the growth was 93.2% in [1]; 59.5% in experiment [2]; 98.1% in [3]; 101% in [4]; 79.5% in experiment [5]; 47.6% in [6]. Besides, the growth in [7] is 96.6%; in [8], 96.6%; in experiment [9] it was 72.3%; in experiment [10], 119%; in [11] it was 97.1%; in experiment [12], 80%. The growth in experiment [13] was 101%; in experiment [14] it was 60.8%; in experiment [15], 129%; in [16], 95.5%; in experiment [17], 88.1%; in [18] it was 70.8%. The growth in experiment [19] is 16%; in [20], 14.8%.
As for `CN(C)CCCN=c1cc2c(=O)n(CCCN(C)C)c(=O)c3c(NCCCN(C)C)cc4c(O)n(CCCN(C)C)c(=O)c1c4c3-2`, the growth is 13.7% in experiment [1]; -42.2% (active) in experiment [2]; -66.9% (active) in experiment [3]; 10.7% in experiment [4]; 3.63% (active) in [5]; 12.1% in experiment [6]. Also, the growth is -82.4% (active) in experiment [7]; -49.3% (active) in [8]; -42.3% (active) in experiment [9]; -48.6% (active) in experiment [10]; -9.31% (active) in [11]; -18.4% (active) in [12]. For the same compound, the growth in [13] is 9.31% (active); in experiment [14], -26.6% (active); in experiment [15], 7.45% (active); in experiment [16], -41.6% (active); in [17], 4.58% (active); in experiment [18] it was -64.8% (active). The figures for the growth in [19] and in experiment [20] were 10.8% and 25.1%, respectively.
Take `C=C1CCC2C3(C)COC(c4ccccc4)OC3CCC2(C)C1C/C=C1/C(=O)OCC1OC(C)=O` (stereo not given): the growth was 79.1% in [1]; 65.7% in experiment [2]; 75.3% in [3]; 95.6% in [4]; 71.2% in [5]; 78.5% in experiment [6]. Besides, the growth in experiment [7] is 60.7%; in experiment [8], 90.2%; in experiment [9], 12.3%; in [10] it was 118%; in [11], 95.1%; in experiment [12], 104%. Besides, the growth in experiment [13] is 80.6%; in [14] it was 81.6%; in experiment [15] it was 56.8%; in experiment [16], 92.4%; in experiment [17], 106%; in experiment [18], 103%. Besides, the growth was 2.16% (active) in experiment [19] and 77.1% in experiment [20].
As to `Cc1cc(=O)[nH]c(/C(=N/Nc2ccccc2)C(=O)c2ccc(Cl)cc2)n1`, the growth in experiment [1] was 112%; in experiment [2], 105%; in experiment [3] it was 128%; in [4] it was 95.5%; in experiment [5] it was 107%; in experiment [6], 92.6%. Moreover, the growth in experiment [7] was 92.4%; in experiment [8] it was 92%; in experiment [9], 98.9%; in experiment [10], 110%; in [11], 102%; in experiment [12], 103%. In addition, the growth was 93.2% in experiment [13]; 116% in experiment [14]; 65.5% in [15]; 111% in experiment [16]; 104% in experiment [17]; 84% in experiment [18]. The growth in experiment [19] is 66%; in experiment [20], 39.8%.
Regarding `COc1ccc(C(=O)COc2cccc(/C=C3\CSc4ccc(Cl)cc4C3=O)c2)cc1`, the growth in [1] was 70.4%; in [2] it was 72.2%; in experiment [3], 99.3%; in [4], 91.3%; in experiment [5], 71.1%; in [6], 61.9%. The growth in experiment [7] is 67.2%; in experiment [8], 71.8%; in experiment [9], 33.1%; in experiment [10], 114%; in experiment [11], 46.9%; in experiment [12], 77.9%. Also, the growth in experiment [13] is 90.2%; in [14] it was 13.1%; in experiment [15], 118%; in [16] it was 90.3%; in experiment [17], 69.6%; in experiment [18] it was 94.4%. For the same compound, the growth in [19] is -21.3% (active); in [20], 7.34% (active).
